Screening results deposited in PubChem BioAssay by Broad Institute.
LMP1 NFkB inh: inhibitors of Epstein-Barr LMP1-induced NF-kappaB reporter; inhibition, % at 12.5 µM; AID 504558; hit rate 0.69% among 350,000; LMP1-induced NF-kappaB luciferase reporter cells, luminescence; in the data active = inhibition above about 41%; inconclusive = no clear call, values can overlap the other calls;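 note: 0% = neutral control wells and 100% = reference inhibitor control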
EWS-Fli inh: blocks EWS/Fli oncoprotein-driven transcription. A673 NR0B1-luciferase reporter, viability-normalised. inhibition, % at 12.6 µM. hit rate 0.67% among 350,000. AID 651661;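 active = mean inhibition of at least 50% after viability correction, with every replicate also passing that limit; inconclusive = mean reaches 50% but only one of two replicates passes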;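 note: firefly luciferase signal divided by Alamar Blue viability fluorescence both relative to DMSO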
PAX8 inh HTS: PAX8 transcriptional activity inhibition | hit rate 1.2% among 360,000 | inhibition, % at 12.6 µM | RMG-I TPO-luciferase reporter, SteadyGlo, 24 h;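 active = mean replicate inhibition at least 60% with every replicate also reaching 60%; inconclusive = only one of the two criteria is met; inactive = mean below 60% and not all replicates reaching 60%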;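 note: luciferase light reporting Pax8 driven TPO promoter activity; plate controls were median of neutral control wells for no effect and mitoxantrone controls for full effect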
LGR2 antag: Drosophila LGR2 receptor signaling inhibition. HEK293 LGR2, CRE-luciferase, bursicon-stimulated, 4 h. inhibition, % at 9.99 µM. hit rate 0.35% among 380,000. AID 720647;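 active = drop in luminescence signal, shown as inhibition above about 50% in the replicate tests, limit read from the data, passing the limit was not always enough; inconclusive = probably only some replicates passing the limit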;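 note: agonist challenge used bursicon conditioned medium at about half maximal strength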
TRPM1 prom inh: MITF TRPM1 promoter inhibition in SK-MEL-5 cells. inhibition, % at 12.5 µM. AID 488899. hit rate 0.83% among 330,000. SK-MEL-5 TRPM1 promoter luciferase, 24 h;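 active = mean inhibition across replicates of 60% or more, whatever share of single replicates reaches that level; inconclusive = some that reach 60%, reason not given; inactive = mean inhibition across replicates below 60%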
PGC1a acetyl inh: modulators of PGC1a acetylation; U2OS PGC1a acetylation, AlphaScreen anti-acetyl-lysine; with virally co-expressed GCN5 acetyltransferase; inhibition, % at 15.6 µM; hit rate 0.17% among 350,000;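 active = every replicate shows inhibition of at least 40%; inconclusive = mean inhibition at least 40% but some replicate below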;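 note: 0% = neutral control wells and 100% = positive control wells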
The depositor's hits bear a star. The list is not random: actives were taken first. Their share in the collection is about 2.2%.

Results for C[C@@H]1CN([C@H](C)CO)C(=O)c2cc(NC(=O)CCCN(C)C)ccc2O[C@H]1CN(C)C(=O)Nc1ccc(F)cc1 ?
EWS-Fli inh: 13; PAX8 inh HTS: -19; LGR2 antag: -4; PGC1a acetyl inh: 1

What do the screens show for `C[C@@H]1CCCCO[C@@H](CN(C)C(=O)Nc2cccc3ccccc23)[C@H](C)CN([C@H](C)CO)C(=O)c2cc(NS(=O)(=O)c3ccccc3)ccc2O1`?
EWS-Fli inh: 13; PAX8 inh HTS: 80*; LGR2 antag: 5; PGC1a acetyl inh: -29

Results for O=C(O)c1cccc(NC(=O)c2ccc(Cl)c(S(=O)(=O)N3CCCCCC3)c2)c1 ?
LMP1 NFkB inh: 57*; EWS-Fli inh: 1; PAX8 inh HTS: -40; LGR2 antag: -5; TRPM1 prom inh: -31

How did C[C@H]1CN([C@@H](C)CO)C(=O)CCCn2cc(nn2)CO[C@H]1CN(C)Cc1ccc(-c2ccccc2)cc1 do in these assays?
EWS-Fli inh: -6; LGR2 antag: 6; PGC1a acetyl inh: -5

What do the screens show for `CC1CCC(C(C)C)C(OC(=O)C[n+]2cc(-c3ccc(Cl)cc3)n3c2CCC3)C1` (centres undefined)?
LMP1 NFkB inh: 6; EWS-Fli inh: 14; PAX8 inh HTS: 41; LGR2 antag: 33; TRPM1 prom inh: 29; PGC1a acetyl inh: -3

How did CCc1nc(N)nc(N)c1-c1ccc(NCCN)c([N+](=O)[O-])c1 do in these assays?
LMP1 NFkB inh: 4; EWS-Fli inh: 45; PAX8 inh HTS: -5; LGR2 antag: -15; TRPM1 prom inh: 18

What do the screens show for `C/C(=N\NC(=O)C(c1ccccc1)c1ccccc1)c1ccccn1`?
LMP1 NFkB inh: 8; PAX8 inh HTS: 77*; LGR2 antag: 25

Results for Cc1[nH]n(-c2ccccc2)c(=O)c1/C=N/Nc1nncc(-c2ccccc2)n1 ?
LMP1 NFkB inh: 69*; EWS-Fli inh: 18; LGR2 antag: 13; TRPM1 prom inh: 50; PGC1a acetyl inh: 12

What do the screens show for `C[C@H](CO)N1C[C@H](C)[C@H](CN(C)S(=O)(=O)c2ccc(Cl)cc2)Oc2c(NC(=O)NC3CCCCC3)cccc2C1=O`?
EWS-Fli inh: 20; PAX8 inh HTS: 92*; PGC1a acetyl inh: 7

How did COc1ccccc1N=Nc1ccc(O)c2ncccc12 do in these assays?
LMP1 NFkB inh: 32; EWS-Fli inh: -86; PAX8 inh HTS: 20; LGR2 antag: -21; TRPM1 prom inh: 1; PGC1a acetyl inh: 13

Results for Cc1ccc(CNc2ccc([N+](=O)[O-])cc2C(N)=O)cc1 ?
LMP1 NFkB inh: -9; EWS-Fli inh: -93; PAX8 inh HTS: -128; LGR2 antag: -104; TRPM1 prom inh: -103

Results for c1ccc(-c2cc3n(c2)CCc2ccccc2-3)cc1 ?
LMP1 NFkB inh: 32; LGR2 antag: 66*; TRPM1 prom inh: 0; PGC1a acetyl inh: 1

How did O=C(C[C@H]1C[C@H]2c3cc(NC(=O)Nc4ccc(C(F)(F)F)cc4)ccc3O[C@H]2[C@@H](CO)O1)NCc1ccc(Cl)cc1 do in these assays?
EWS-Fli inh: 1; PAX8 inh HTS: 5; LGR2 antag: -2; PGC1a acetyl inh: 6

What do the screens show for `Cc1c(C(=O)Nc2nc(-c3ccccn3)cs2)oc2ccccc12`?
LMP1 NFkB inh: 41*; TRPM1 prom inh: -6; PGC1a acetyl inh: 12

Results for COCC(=O)N1[C@@H](CO)[C@@H](c2ccccc2)[C@@H]1CNC(=O)c1ccccn1 ?
EWS-Fli inh: -1; PAX8 inh HTS: -1; LGR2 antag: -5; PGC1a acetyl inh: 10

What do the screens show for `COc1ccc(N2C(=O)CN=C2Nc2nc(C)cc(C)n2)cc1`?
LMP1 NFkB inh: 2; PAX8 inh HTS: 76*; TRPM1 prom inh: 16; PGC1a acetyl inh: 4

How did COCCNc1nc(NCc2ccc(NC(C)=O)cc2)c2sc(-c3ccccc3)cc2n1 do in these assays?
EWS-Fli inh: 43; PAX8 inh HTS: 86*; LGR2 antag: 34

How did COCCSc1nnc(NC(=O)CS(=O)(=O)c2ccc(C)cc2)s1 do in these assays?
LMP1 NFkB inh: -6; EWS-Fli inh: 8; PAX8 inh HTS: -2; LGR2 antag: 14; TRPM1 prom inh: -1; PGC1a acetyl inh: 2
